The entries come from a sample that favours hits as a whole.
Shiga inhibitor: A qHTS for Small Molecule Inhibitors of Shiga Toxin; Vero cells, Shiga toxin protein synthesis inhibition reporter; inhibition, % at 38.7 µM; 290,000 compounds, 9.2% hits; AID 2315, 2010; in the data active = inhibition mostly above about 28%, no sharp cut-off; inactive = mostly below about 43%; note: 0% is about no effect
TbPYK inhibitor: qHTS of Trypanosoma Brucei Inhibitors; Potency, µM (highest dose often 76.8 µM), for inactives: at the top dose activity, negative = inhibition, usual class: inhibitors; TbPYK enzyme, Kinase-Glo Plus ATP luminescence, 45 min; 410,000 compounds, 0.12% hits; note: potency is the fitted concentration of half-maximal effect; % is set by controls: 0 for no effect and ±100 for the full control effect; nearly all actives have a fitted effect of over 50% in size
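Assay buffer: 50 mM TEA pH 7.2, 100 mM KCl, 10 mM MgCl2, 0.05% BSA, 0.01% Tween-20. Pyruvate kinase from T. brucei plus substrate met compound, then ADP (130 uM final). Luminescence was read post 45 min RT.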
FBPA Giardia inh: qHTS Assay for Inhibitors of Fructose-1,6-bisphosphate Aldolase from Giardia Lamblia. A8B2U2. purified Giardia FBPA. Potency, µM (highest dose often 59.6 µM), for inactives: at the highest dose activity, negative = inhibition, most hits filed as inhibitors. 290,000 compounds, 0.71% hits; note: potency is the fitted concentration of half-maximal effect; % is set by controls: 0 for no effect and ±100 for the full control effect; nearly all actives have a fitted effect of over 55% in size
Target sequence (A8B2U2 whole entry, looked up): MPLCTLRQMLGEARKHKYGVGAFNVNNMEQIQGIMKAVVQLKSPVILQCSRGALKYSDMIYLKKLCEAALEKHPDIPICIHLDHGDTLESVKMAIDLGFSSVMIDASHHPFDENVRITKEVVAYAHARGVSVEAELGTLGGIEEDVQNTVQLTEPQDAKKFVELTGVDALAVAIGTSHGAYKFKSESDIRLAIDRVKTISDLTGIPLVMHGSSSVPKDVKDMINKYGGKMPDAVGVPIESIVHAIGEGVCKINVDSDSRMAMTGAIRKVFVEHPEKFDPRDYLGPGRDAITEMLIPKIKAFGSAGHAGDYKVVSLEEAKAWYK
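Giardia FBPA (40 nM reagent) was preincubated 10 min at RT with compound (up to 57.5 uM final), then substrate plus GAPDH/TPI/NAD/arsenate coupling system with diaphorase/resazurin was added; resorufin fluorescence (525/598 nm) was read after 20 min.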
LmPK inhibitor: qHTS Assay for Inhibitors of Leishmania Mexicana Pyruvate Kinase (LmPK); Q27686; purified LmPK, Kinase-Glo ATP luminescence, 1 h; Potency, µM (top dose mostly 57.5 µM), for inactives: top-dose activity change, negative = inhibition, hits mostly inhibitors; 290,000 compounds, 0.37% hits; AID 1721, 2009; note: potency is the fitted concentration of half-maximal effect; % is set by controls: 0 for no effect and ±100 for the full control effect
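Screened at intermediate enzyme activity to detect both inhibitors and activators: LmPK at 0.1 nM, with a 0.5 nM enzyme column as activation reference. PEP 0.5 mM, ADP 0.1 mM; ATP detected by luminescence after 1 h.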
CHX counter: Cycloheximide Counterscreen for Small Molecule Inhibitors of Shiga Toxin | cell reporter, cycloheximide protein synthesis inhibition counterscreen | max response, % | 300,000 compounds, 12% hits; in the data active = max response mostly above about 13%, no sharp cut-off; inactive = mostly below about 14%; note: read at 38.3 µM for the half of the compounds with a filed dose; 0% is about no effect
Sm TGR inh: qHTS Assay for the Inhibitors of Schistosoma Mansoni Peroxiredoxins; AID 485364, 2010; purified TGR, DTNB reduction, TNB absorbance 405 nm; 360,000 compounds, 3% hits; Potency, µM (titrated, usually from 114 µM), inactives show at the top dose activity change, negative = inhibition, usual class: inhibitors; Schistosoma mansoni thioredoxin glutathione reductase (TGR), Q962Y6; note: potency is the fitted concentration of half-maximal effect; % is set by controls: 0 for no effect and ±100 for the full control effect; nearly all actives have a fitted effect of over 60% in size
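Kinetic colorimetric format: TGR-catalysed, NADPH-driven DTNB reduction monitored via TNB absorbance. Enzyme dispensed at 20 nM; compound exposure 15 min at room temperature before reaction start.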
An asterisk follows results filed as active; ? = inconclusive; . = no result given; ! = a repeat was not active; [ ] = another dose, or the depositor's remark. Unless noted, calls come from the whole dose curve; as a rule, active = well fitted curve in the direction sought with a large enough effect; inconclusive = small, poorly fitted or top-dose-only effect, or another doubt; inactive = no such curve, though single readings can be large; an effect the other way counts as inactive or inconclusive.

SMILES | Shiga inhibitor | TbPYK inhibitor | FBPA Giardia inh | LmPK inhibitor | CHX counter | Sm TGR inh
Clc1cccc(Nc2ncnc3c2nc2n3CCCCC2)c1 | . | 6% | . | . | . | 2%
CC(c1ccccc1)N1CCN(C(=O)CCl)CC1 (centres undefined) | 2 | 7% | -11% | -1% | -3 | 45µM*
NC(=O)c1ccc(NC(=O)c2ccc3c(c2)OCO3)cc1 | 112 | 6% | 1% | -19% | 37* | -1%
Cc1cc(=O)oc2cc(OCC(=O)N3CCN(C(C)c4ccccc4)CC3)c(Cl)cc12 (centres undefined) | . | -2% | . | . | . | -1%
Cc1ccccc1CNC(=O)c1ccccc1NC(=O)c1nsc2ccccc12 | . | 0%[15.4 µM] | . | . | . | -5%
CCC(CC)C(=O)OCc1cc(=O)n2nc(C3CC3)sc2n1 | . | -1% | . | . | . | -8%
CCCS(=O)(=O)NC(=O)C1(C)CCCN(C(=O)c2cccnc2Oc2ccccc2)C1 (centres undefined) | . | -12% | . | . | . | .
Cc1ccc(C(C)C)c(OCc2n[nH]c(=S)o2)c1 | 2 | -33% | -3% | 2% | -6 | -17%
CCc1cccc(C)c1NC(=O)C1=C(C)C(=O)OC12CCC(C)CC2 (centres undefined) | . | 2% | . | . | . | 1%
C(=N\c1nc2ccccc2[nH]1)/c1cccs1 | 27 | -6% | -3% | 14µM* | 4 | 1%
COC(=O)c1ccc(NC(=O)CN2CCOCC2)cc1 | 38 | -9% | 1% | -3% | 11 | 2%
COc1cccc(-c2cc(C(=O)NCc3ccc(F)cc3)no2)c1 | . | 2% | . | . | . | -7%
O=C(Nc1ccccc1C(F)(F)F)c1noc2c1CCCC2 | . | 1% | . | . | . | 9%
COc1ccccc1NC(=S)NNC(=O)c1c(Cl)c(C)nn1C | 43* | -24% | . | -6% | 10 | 32%
O=C(O)c1ccc(Nc2ncnc3ccccc23)cc1 | 20 | -3% | -18% | -8% | 16* | -10%
COc1ccc(S(=O)(=O)NCC(=O)NCc2cc(=O)n(C)c(=O)n2C)cc1C | -6 | 1% | 6% | -9% | -2 | -5%
O=C(Nc1nc(-c2ccco2)c(-c2ccco2)s1)c1cnccn1 | . | 6% | . | . | . | 14µM*
CC(=O)N1CCN(c2ccc(NCc3ccc(-c4cccc(Cl)c4)o3)cc2)CC1 | . | -20% | . | . | . | .
O=C(N/N=C\c1ccoc1)c1ccco1 | 61* | -2% | . | 1% | 35* | 1%
COc1ccc(CC(=O)O/N=C(\N)c2ccccn2)cc1OC | 55* | 0% | . | 1% | 35* | -4%
CCOc1ccc(Nc2nc(Cc3nnc(SCC(=O)c4ccc(C)c(C)c4)o3)cs2)cc1 | 35 | -7% | 3% | 14% | 21* | 2%
Cc1nc(N2CCOCC2)[nH]c(=O)c1CCC(C)C | 26 | -2% | 4% | 0% | 8 | -5%
C/C(=N\NC(=O)CCn1nnc2ccccc21)c1ccco1 | 35 | -2% | 0% | -11% | 19* | -1%
CSCC[C@H](NC(=O)N1CCn2c1nc1ccccc12)C(=O)NCC1CCCO1 (some centres undefined) | -8 | -14% | . | 1% | -1 | -2%
CCn1c(SCC(=O)N2CCOCC2)nc2c([nH]c3ccccc32)c1=O | -4 | -4% | 7% | 7% | -3 | 4%
SMILES | Shiga inhibitor | TbPYK inhibitor | FBPA Giardia inh | LmPK inhibitor | CHX counter | Sm TGR inh
CC(=O)c1sc(NC(=O)CSC(C)C(=O)Nc2cc(C)on2)nc1-c1ccccc1 (centres undefined) | . | 5% | . | . | . | 1%
CSC(=S)N/N=C/c1ccc(N(C)C)cc1 | 68* | -13% | 10% | 0% | 43* | -17%
O=C(Nc1cccc(-c2nc3ccccc3[nH]2)c1)c1ccco1 | 42* | 1% | 9% | -5% | 17 | -19%
Cn1ncc2c1ncn1nc(COc3ccc4ccccc4c3)nc21 | -15 | -2% | 2% | 0% | 40* | -10%
CSc1ncc2c(n1)-c1ccccc1N(Cc1ccc(F)cc1)S2(=O)=O | . | 3% | . | . | . | 5%
COc1ccc(N(CC(=O)N2CCN(c3cccc(OC)c3)CC2)S(=O)(=O)c2c(C)noc2C)cc1 | . | -7% | . | . | . | 9%
CCOc1ccc(CN2CCN(C3CCSCC3)CC2CCO)cc1 (centres undefined) | -7 | 3% | 0% | 2% | 1 | ?
CCc1ccc(NC(=O)c2ccc3ncsc3c2)cc1 | 68* | . | . | -5% | 44* | 1%
S=c1[nH]nc(-c2cc(-c3ccccc3)n[nH]2)n1/N=C/C=C/c1ccco1 | -2 | ? | -14% | 7% | 1 | 11µM*
COc1cc(NC(=O)c2noc3c2CCc2ccccc2-3)cc(OC)c1OC | . | 2% | . | . | . | 1%
COc1ccc(C)cc1S(=O)(=O)N1CCN(c2ccccc2)CC1 | . | 4% | -3% | 0% | 1 | ?
Cc1cc(C(=O)COC(=O)c2n[nH]c3ccccc23)c(C)n1C | 62* | -3% | -4% | ? | 47* | -6%
Cc1ccc(/C=C2/NC(=O)N(Cc3ccccc3)C2=O)s1 | 37 | ? | -4% | 4% | 55* | ?
O=C(/C=C/c1ccc(N2CCCCC2)c([N+](=O)[O-])c1)c1ccc(S(=O)(=O)N2CCCC2)cc1 | -5 | -5% | 2% | 1% | -2 | 0%
CC(C)=CCC/C(C)=C/CC/C(C)=C/CCC(=O)OC/C=C(\C)CCC=C(C)C | . | 3% | . | . | . | .
O=C(NCCc1ccc(Cl)cc1)Nc1cccc(Cl)c1 | 37* | -7% | -8% | 5% | 13 | -2%
Cc1cc(SCC(=O)c2ccccc2)nc(C)n1 | 117* | 1% | -11% | ? | 32* | -4%
Cc1cccc(NC(=O)c2ccccc2O)c1C | 49* | 3% | -4% | -14% | 34* | 17%
O=C(COCc1cc(-c2cccs2)on1)N1CCN(c2cccc(Cl)c2)CC1 | . | 1% | . | . | . | -8%
Oc1ccc(/C=N/Nc2cccc(Cl)n2)c(O)c1 | 47* | -1% | 2% | -2% | 42* | 0%
O=C(CSc1ccccc1)Nc1nnc(COc2ccc(Cl)cc2)s1 | 61* | ? | -13% | 8% | 65* | -3%
CCCc1cc(=O)oc2cc(OCc3ccc(C(=O)O)cc3)ccc12 | 130* | -4% | 9% | 6% | 47* | -1%
CC(C)=N/N=C(\N)SCc1ccccc1 | 60 | -5% | -9% | -2% | 19* | 0%
COc1ccc(C)cc1NC(=O)CN1CCCN(S(=O)(=O)c2ccc(Br)cc2)CC1 | -18 | -1% | -5% | -7% | -6 | -1%
Cc1ccc2occ(CN3CCN(c4ccccc4)CC3)c(=O)c2c1 | 8 | -5% | -14% | -3% | 3 | 25µM*
c1ccc(OCCCCN2CCOCC2)cc1 | -12 | 0% | 6% | -1% | 6 | -16%
O=C(NCC(=O)N(Cc1ccccc1)C(C(=O)NC1CCCC1)c1ccncc1)c1ccco1 (centres undefined) | 15 | -3% | -1% | 7% | 20* | ?
COc1ccc(C2CC(c3ccccc3)=NN2C(=O)CSc2ncn[nH]2)cc1 (centres undefined) | 36 | 1% | 5% | 7% | 17* | 2%
C/C=C\C=C/C(=O)Nc1cccc(C2=NOC3(C2)C[C@@H](C(N)=O)N(C(=O)c2ccc(Cl)cc2)C3)c1 (some centres undefined) | 6 | -18% | -31% | 4% | 3 | 3.2µM*
